Each structure is given as a SMILES string. This is part of a sample that, as a whole, favours compounds with a hit. Of some 83,000 tested, about 20% had one in any assay.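 Growth was measured after 48 h exposure to one concentration of compound in 96-well plates. Values under 10 count as active.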 Unmarked numbers belong to inactive results. Active and inactive are the calls of the source.

The first test has as its system EKVX NSCLC. Briefly: NCI-60 one-dose screen, 48 h (100 = growth as untreated, 0 = no growth, -100 = all killed). The note with it: 1 µM.
On to `CC/C(=C(/c1ccc(O)cc1)c1ccc(OCCN(C)C(=O)COCCOCCNC(=O)c2ccc3c(c2)CN([C@@H]2CCC(=O)NC2=O)C3=O)cc1)c1ccccc1`, for which the growth was 99.1%.
Regarding `CC/C(=C(/c1ccc(O)cc1)c1ccc(OCCN(C)C(=O)COCCOCCNC(=O)Cc2ccc3c(c2)CN([C@@H]2CCC(=O)NC2=O)C3=O)cc1)c1ccccc1`, the growth is 99.4%.
Still for that read-out and setting: the value for `CC/C(=C(\c1ccc(O)cc1)c1ccc(OCCNC)cc1)c1ccccc1` was 98.9%.
The same measure, in the same setting: in the case of `CC/C(=C(\c1ccc(O)cc1)c1ccc(OCCN(C)C(=O)CCOCCNC(=O)c2ccc3c(c2)CN([C@@H]2CCC(=O)NC2=O)C3=O)cc1)c1ccccc1` it was 100%.
In the case of `CC/C(=C(\c1ccc(O)cc1)c1ccc(OCCN(C)C(=O)COCCNC(=O)Cc2ccc3c(c2)CN([C@@H]2CCC(=O)NC2=O)C3=O)cc1)c1ccccc1`, the growth is 103%.

The same test, now with this note: 10 µM.
Consider `CC/C(=C(/c1ccc(O)cc1)c1ccc(OCCN(C)C(=O)COCCOCCNC(=O)c2ccc3c(c2)CN([C@@H]2CCC(=O)NC2=O)C3=O)cc1)c1ccccc1`, for which the growth was 93.4%.
Same read-out and setting: in the case of `CC/C(=C(/c1ccc(O)cc1)c1ccc(OCCN(C)C(=O)COCCOCCNC(=O)Cc2ccc3c(c2)CN([C@@H]2CCC(=O)NC2=O)C3=O)cc1)c1ccccc1` it was 105%; in that of `CC/C(=C(\c1ccc(O)cc1)c1ccc(OCCNC)cc1)c1ccccc1`, 96.4%; in that of `CC/C(=C(\c1ccc(O)cc1)c1ccc(OCCN(C)C(=O)CCOCCNC(=O)c2ccc3c(c2)CN([C@@H]2CCC(=O)NC2=O)C3=O)cc1)c1ccccc1`, 89.1%.
Consider `CC/C(=C(\c1ccc(O)cc1)c1ccc(OCCN(C)C(=O)COCCNC(=O)Cc2ccc3c(c2)CN([C@@H]2CCC(=O)NC2=O)C3=O)cc1)c1ccccc1`, for which the growth was 92.1%.

The test is the same for the next values; noted with them: 10 µM unless noted.
Take `O=C(Nc1ccc(S(=O)(=O)N2CCCCC2)cc1)C(Cl)Cl`: the growth is 95.4%.
For `O=C(c1ccc(Cl)cc1)C1[C@H](c2ccccc2Cl)[C@@H](c2ccccc2)NC12C(=O)Nc1ccccc12` (stereo partly specified), the growth is 1.03% (active).
On the same count and under the same terms, in the case of `O=C(c1ccc(O)cc1)C1[C@H](c2ccc(Cl)cc2)[C@@H](c2ccccc2)NC12C(=O)Nc1ccccc12` (stereo partly specified) it was 8.32% (active); in that of `Cc1ccc2nc(SCc3ccccc3F)n(-c3ccccc3)c(=O)c2c1`, 59.9%.
Take `CCCCNc1ccc2c3c(cccc13)C(=O)N(NCC(O)COc1ccc3c(C)cc(=O)oc3c1)C2=O` (stereo unspecified): the growth is 77.4%.
Turning to `c1n[nH]cc1-c1nc2ccc3[nH]ncc3c2c2c1CC1(CC2)COC1`, the growth is 78.6%.
Same read-out and setting: in the case of `CCN1CCN(Cc2ccc(C(=O)Nc3cccc(Nc4ccc5c(OC)cccc5n4)c3)cc2C(F)(F)F)CC1` it was -95.7% (active).
Consider `O=C(NN1C(=O)/C(=C/C=C/c2ccc([N+](=O)[O-])o2)SC1=S)c1ccc([N+](=O)[O-])cc1`, for which the growth was -97.8% (active).
On to `C=CCn1c(O)c(N=Nc2nc(-c3cc4ccccc4oc3=O)cs2)c2ccccc21`, for which the growth was 55.7%.
For the compound `CCCCCCCCCCCCCCCCCC(=O)Nc1ccc(OC)cc1`, the growth was 94.7%.
Still for that read-out and setting: in the case of `Cn1cc(-c2cc(N)n3nc(-c4c[nH]c5ccc(Cl)cc45)cc3n2)c2cc(Br)cnc21` it was 0.312% (active); in that of `COC(=O)c1ccc(-c2c(-c3ccccc3)c(F)c3oc(C(=O)OC)c(N)c3c2-c2ccccc2)cc1`, 90.4%.
`COc1ccc(-c2nc3ccccc3n2CC(=O)N=Nc2c(O)[nH]c3ccc(Br)cc23)cc1`: the growth was 85%.
On to `O=C(N/N=C/c1c[nH]c2ccccc12)Nc1ccccc1Cl`, for which the growth was 2.29% (active).
On the same count and under the same terms, in the case of `COc1ccc(CCC2NCCc3c(Br)c4c(c(OC)c32)OCO4)cc1` (stereo unspecified) it was 24.4%; in that of `CN(C)c1nc(NCCNS(=O)(=O)c2ccc(C(=O)/C=C/c3ccc(Cl)cc3)cc2)nc(N2CCOCC2)n1`, 49.6%.
Same read-out and setting: the value for `COc1ccccc1NC(=O)N/N=C/c1c[nH]c2ccccc12` was 12.3%; that for `O=C1/C(=C/c2cnc(-c3ccccc3)s2)SC(=S)N1Cc1ccc2c(c1)OCO2` was 79.3%.
`N#CC1=C(c2cccs2)Nc2c(c(-c3ccccc3)nn2-c2ccccc2)C12C(=O)Nc1ccccc12` (stereo unspecified): the growth was 14.8%.
Take `COc1ccc2[nH]c(=O)cc(-n3ncc(C(=O)/C=C/c4cc(OC)c(OC)c(OC)c4)c3C)c2c1`: the growth was 11%.
Regarding `C[C@H](NC(=O)c1ccc2c(-c3ccc(C(F)(F)F)cc3)cccc2c1)c1ccccn1`, the growth was 22.8%.
`Cn1cc(Nc2ncnc(-c3ccc(N4CCCC4)c(C#N)c3)n2)cn1`: the growth was 95.3%.
Regarding `CCCCCCCCc1cccc(CC(=O)Nc2ccc(C)cc2C(=O)O)c1`, the growth is 66.5% [25 µM].
Regarding `O=C1CCC(N2C(=O)c3cccc(NCCCCCC(=O)N4CCN(c5ccc6nc7c(nc6c5C(F)(F)F)C(=O)c5ncccc5C7=O)CC4)c3C2=O)C(=O)N1` (stereo unspecified), the growth is -59.6% (active).
`CN1C(=O)/C(=C\C(=O)c2cc3ccccc3oc2=O)c2ccccc21`: the growth is 63.6%.
Take `Cc1ccc2nc(NC(=O)Nc3cccc(Cl)c3)sc2c1`: the growth was 87.7%.
Same read-out and setting: the value for `O=C1Nc2ccccc2/C1=C\c1ccc(OCC(=O)c2ccc(Br)cc2)cc1` was 65.6%.
Still for that read-out and setting: the value for `COc1ccc2[nH]cc(-c3cc(N)n4nc(-c5c[nH]c6ccccc56)cc4n3)c2c1` was 10.9%; that for `Cn1cc(-c2cc(N)n3nc(-c4c[nH]c5ccc(Cl)cc45)cc3n2)c2cccnc21` was -71.9% (active).
Consider `Cc1ccc(-c2cc(C(=O)N=Nc3c(O)[nH]c4ccc(F)cc34)c3ccccc3n2)cc1`, for which the growth was 29.8%.
For `O=C(NN1C(=O)/C(=C/C=C/c2ccc([N+](=O)[O-])o2)SC1=S)c1ccncc1`, the growth was -92% (active).

These data come from PubChem BioAssay (NCI).
